Assay results from PubChem BioAssay (EPA / NIEHS).
Active and inactive are the calls of the source. The calls were made as follows: active = hit-call score of the fitted dose curve at least 0.9, where 1 is the maximum; inactive = score below 0.9.

Assay: ATG_TA_CIS: Attagene CIS-FACTORIAL HepG2 Assay for human TA Basal Promoter (AID 2282964)
Details: HepG2 Attagene CIS-factorial TA basal promoter reporter; actives raise or lower the signal
Method in brief: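 Transfected HepG2, 24 h compound exposure; RNA → RT-PCR → FAM primer extension → HpaI cut → CE fluorescence. Gain/loss-of-signal fitted against DMSO negative control. Background-control readout.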

outcome, inactive:
CCCCCCCCCCCCOCCO
CC(C)=CCC/C(C)=C/COC=O
CCC(=O)OCCC(C)CCC=C(C)C (stereo unspecified)
CCCCCCCCCCN
O=C1C(c2[nH]c3ccc(S(=O)(=O)O)cc3c2O)=Nc2ccc(S(=O)(=O)O)cc21
CCCCOCCOCCOCCOCCO
NCCCCCCN
CC(C)(COC(=O)c1ccccc1)COC(=O)c1ccccc1
O=C(COc1ccc(Cl)cc1)N1CCN(Cc2ccc3c(c2)OCO3)CC1
O=CCCc1ccccc1
CCCCCCCCC=O
OCCCCCO
C=C(C)C(=O)Nc1ccc(Cl)c(Cl)c1
C=C(C)[C@@H]1CC[C@@H](C)C[C@@H]1O
OC[C@H]1O[C@H](O[C@]2(CCl)O[C@H](CCl)[C@@H](O)[C@@H]2O)[C@H](O)[C@@H](O)[C@H]1Cl
O=c1[nH]c(=O)n([C@H]2CCCO2)cc1F
Cc1ccc(C=O)s1
C=O
O=C(O)c1cccc(C(F)(F)F)c1
Fc1c(F)c(F)c(Br)c(F)c1F
C=C(C)C1CCC(C)CC1O (stereo unspecified)
O=S(=O)(O)NC1CCCCC1
CCCCCCCCCCC(CO)CCCCCCCC (stereo unspecified)
CO[Si](CCCn1c(=O)n(CCC[Si](OC)(OC)OC)c(=O)n(CCC[Si](OC)(OC)OC)c1=O)(OC)OC
C=CCOc1nc(OCC=C)nc(OCC=C)n1
C=C(C)C(=O)O[C@H]1C[C@@H]2CC[C@@]1(C)C2(C)C
